Test results published in PubChem BioAssay (NCATS).
Values without a mark were called inactive. Results filed as inconclusive are left out. Entries that show only a call come without a potency. Active and inactive are the calls of the source. Calls come from the whole dose curve; as a rule, active = well fitted curve in the direction sought with a large enough effect; inconclusive = small, poorly fitted or top-dose-only effect, or another doubt; inactive = no such curve, though single readings can be large; an effect the other way counts as inactive or inconclusive.

Columns and labels:
[1] = molecular target: Glutathione peroxidase 1 (Homo sapiens) (UniProt P07203); test: Primary qHTS Assay for Inhibitors of Recombinant Selenoprotein Glutathione Peroxidase 1 (GPX1) (AID 1845191); note: nearly all actives have a fitted effect of over 65% in size
Glutathione peroxidase 1 (Homo sapiens), sequence (P07203 whole entry, looked up): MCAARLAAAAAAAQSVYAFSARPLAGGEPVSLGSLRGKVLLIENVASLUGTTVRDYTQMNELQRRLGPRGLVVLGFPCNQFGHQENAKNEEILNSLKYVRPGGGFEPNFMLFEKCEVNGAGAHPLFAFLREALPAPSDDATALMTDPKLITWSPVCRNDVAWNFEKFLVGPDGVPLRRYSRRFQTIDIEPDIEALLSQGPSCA
Procedure, shortened: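 Recombinant GPX1 (10 nM final) was preincubated with compound for 30 min at room temperature, then reacted with 1 mM GSH, 0.5 mM CHP, 0.5 mM NADPH and 100 nM glutathione reductase; NADPH fluorescence (340/450 nm) was read at 0 and 15 min.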

[2] = molecular target: Phospholipid hydroperoxide glutathione peroxidase GPX4 (Homo sapiens) (UniProt P36969); test: Primary qHTS Assay for Inhibitors of Recombinant Selenoprotein Glutathione Peroxidase 4 (GPX4) (AID 1845192); note: nearly all actives have a fitted effect of over 65% in size; for activity change, negative = inhibition: series mostly up to about 50 µM
Phospholipid hydroperoxide glutathione peroxidase GPX4 (Homo sapiens), sequence (P36969 whole entry, looked up): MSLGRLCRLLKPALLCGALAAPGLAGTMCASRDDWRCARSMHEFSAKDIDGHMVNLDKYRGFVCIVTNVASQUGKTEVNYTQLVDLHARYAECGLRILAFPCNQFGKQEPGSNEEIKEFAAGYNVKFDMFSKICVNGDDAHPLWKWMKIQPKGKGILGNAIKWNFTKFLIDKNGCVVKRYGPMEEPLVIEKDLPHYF
Procedure, shortened: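 GR-coupled readout: 100 nM GR, 1 mM GSH, 0.5 mM NADPH; NADPH fluorescence (ex 340/em 450 nm) read at t=0 and after 15 min RT. GPX4 200 nM, preincubated 30 min with compound; substrate 0.5 mM CHP.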

[3] = molecular target: Luciferin 4-monooxygenase (Photinus pyralis) (UniProt P08659); test: Primary firefly luciferase (FLuc) qHTS assay for identification of artifact compounds. (AID 1845220); note: nearly all actives have a fitted effect of over 60% in size; note: potency is the fitted concentration of half-maximal effect; for activity change, negative = inhibition: series mostly up to about 54 µM
Procedure, shortened: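 In this counter-screen for luciferase artifacts, test compounds met substrate (10 uM each luciferin and ATP) before 10 nM enzyme started the reaction. Light output was measured 5 min later.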

[4] = test system: Nanoluciferase (engineered Oplophorus gracilirostris luciferase); test: Primary Nanoluciferase (NLuc) qHTS assay for identification of artifact compounds. (AID 1845222); note: potency is the fitted concentration of half-maximal effect;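 for activity, negative = inhibition: NLuc secreted into diluted conditioned medium of S16 cells; series mostly up to about 54 µM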
Procedure, shortened: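 Using secreted nanoluciferase in S16 culture medium (0.22 um filtered, 1:55 dilution), compounds were preincubated 15 min at RT. Signal was generated with Nano-Glo reagent (1:100) over 5 min.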

[5] = Primary redox qHTS assay for identification of artifact compounds. (AID 1845223); note: potency is the fitted concentration of half-maximal effect
Procedure, shortened: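 Amplex Red (25 uM) and HRP (250 mU/mL) in HBSS, with compounds for 15 min, then 250 uM DTT for 30 min, room temperature, dark. Fluorescence 525/598 nm read; normalized to DMSO and 10 uM DA3003; Hill fit.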

[6] = Primary fluorescence-based thiol-reactive (MSTI) qHTS assay for identification of artifact compounds. (AID 1845221);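 note: series mostly up to about 54 µM; thiol-reactive compounds lower the probe fluorescence signal; nearly all actives have a fitted effect of over 65% in size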
Procedure, shortened: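 qHTS titration of compound; 4 uM MSTI, PBS pH 7.4, 2% DMSO; 1 h RT, dark; fluorescence 525/598 nm; normalized to Acetyl-MSTI and MSTI; 4-parameter Hill fit.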

CC(C)c1cccc(C(C)C)c1NC(=O)Nc1ccc(Sc2ccc([N+](=O)[O-])cc2)cc1
Potency [1]: inactive | Potency [2]: inactive | Potency [3]: inactive | Potency [4]: inactive | Potency [5]: inactive

COc1cc2ncnc(Nc3ccc(F)c(Cl)c3)c2cc1O
Potency [1]: inactive | Potency [2]: inactive | Potency [3]: inactive | Potency [5]: inactive

N#CSc1cc(SC#N)c(N)nc1N
Potency [1]: inactive | Potency [2]: inactive | outcome [3]: inactive [at 11.6 µM] | activity, negative = inhibition [4]: -17.4% [at 11.6 µM] | Potency [5]: 5.05 µM (active)

C=C1C(=O)OC2/C=C(\C)CC/C=C(\C=O)C(OC)C(OC(=O)C(C)CC)C12 (configuration not stated)
Potency [1]: inactive | Potency [2]: inactive | Potency [3]: inactive | Potency [4]: inactive | Potency [5]: inactive

CN1CCc2cc3c(cc2C(=O)Cc2cc4c(cc2C1)OCO4)OCO3
Potency [1]: inactive | Potency [2]: inactive | Potency [3]: inactive | Potency [4]: inactive | Potency [5]: inactive

O=C(NS(=O)(=O)c1ccc(Br)s1)c1ccc(Cl)cc1Cl
Potency [1]: inactive | Potency [2]: inactive | Potency [3]: inactive | Potency [4]: 6.75 µM (active) | Potency [5]: inactive

OC1C=C2C3CN(Cc4cc5c(cc43)OCO5)C2CC1O (configuration not stated)
Potency [1]: inactive | Potency [2]: inactive | Potency [3]: inactive | Potency [4]: inactive | Potency [5]: inactive

O=C1Cc2c([nH]c3ccc(Br)cc23)-c2ncccc2N1
Potency [3]: inactive

CC(C)=CCc1cc2c(cc1O)OC[C@H]1c3ccc(O)cc3O[C@@H]21
Potency [1]: inactive | Potency [2]: inactive | Potency [4]: inactive | Potency [5]: inactive

Fc1ccc2[nH]ccc2c1-c1nc(N2CCOCC2)c2sc(CN3CCN(CC4CC4)CC3)cc2n1
Potency [1]: inactive | Potency [3]: inactive | Potency [6]: inactive | Potency [4]: inactive | Potency [5]: inactive

O=C(N[C@H](Cc1cscn1)C(=O)N[C@@H](CC1CCCCC1)[C@@H](O)[C@@H](O)C1CC1)c1nc2ccccc2[nH]1
Potency [1]: inactive | Potency [3]: inactive | Potency [6]: inactive | Potency [4]: inactive | Potency [5]: inactive

Cc1ccc(NC(=O)c2ccc(CN3CCNCC3)cc2)cc1Nc1nccc(-c2cccnc2)n1
Potency [1]: inactive | Potency [3]: 6.75 µM (active) | Potency [6]: inactive | Potency [4]: inactive | Potency [5]: inactive

COc1ccc2cc(-c3cc(-c4cc(Cl)cc(Cl)c4)nn3C(C)c3ccc(C(=O)NCCC(=O)O)cc3)ccc2c1 (configuration not stated)
Potency [1]: inactive | Potency [3]: inactive | Potency [6]: inactive | Potency [4]: inactive | Potency [5]: inactive

CC(=O)OC1C(OC(=O)c2ccccc2)C2C(C)(C)CCC(OC(C)=O)C2(C)C23CCC(C)(C2)C(=O)CC13 (configuration not stated)
Potency [1]: inactive | Potency [3]: inactive | Potency [6]: inactive | Potency [4]: inactive | Potency [5]: inactive

Cc1cccc(N2CCN(C(=O)c3cc(S(=O)(=O)N(C)C)ccc3N3CCCC3)CC2)c1C
Potency [1]: inactive | Potency [3]: inactive | Potency [6]: inactive | Potency [4]: inactive | Potency [5]: inactive

Clc1cccc(COc2cncc(N3CCNCC3)n2)c1
Potency [1]: inactive | Potency [3]: inactive | Potency [6]: inactive | Potency [4]: inactive | Potency [5]: inactive

CCC(C)C(=O)OC12C(OC(C)=O)C(C)C3(O)C(C=C(CO)CC4(O)C(=O)C(C)=CC43)C1C2(C)C (configuration not stated)
Potency [1]: inactive | Potency [3]: inactive | Potency [6]: inactive | Potency [4]: inactive | Potency [5]: inactive

Cn1ncnc1[C@H]1c2n[nH]c(=O)c3cc(F)cc(c23)N[C@@H]1c1ccc(F)cc1
Potency [1]: inactive | Potency [3]: inactive | Potency [6]: inactive | Potency [4]: inactive | Potency [5]: inactive

O=C(Nc1cccc(C(F)(F)F)c1)Nc1ccc(Br)cc1-c1nn[nH]n1
Potency [1]: inactive | Potency [3]: inactive | Potency [6]: inactive | Potency [4]: inactive | Potency [5]: inactive

COc1ccc(C#Cc2ccc(C(=O)N3CCC[C@@H](O)C3)c(F)c2)cc1
Potency [1]: inactive | Potency [3]: inactive | Potency [6]: inactive | Potency [4]: inactive | Potency [5]: inactive

CCCc1ccc(OCC(=O)N(Cc2nc(-c3cccnc3)no2)C(C)C)cc1
Potency [1]: inactive | Potency [3]: inactive | Potency [6]: inactive | Potency [4]: inactive | Potency [5]: inactive

COc1ccc(CN2CCN(CCCSc3cc(C(C)(C)C)c(O)c(C(C)(C)C)c3)CC2)c(OC)c1OC
Potency [1]: inactive | activity change, negative = inhibition [3]: 3.48% [at 11.6 µM] | activity change, negative = thiol reactive [6]: 2.62% [at 11.5 µM] | activity, negative = inhibition [4]: 3.22% [at 11.6 µM] | redox activity (% of DA3003) [5]: 6.4% [at 11.5 µM]

COC1=CC(=O)O/C1=C(/OC)[C@@H]1O[C@H]1c1ccccc1
Potency [1]: inactive | Potency [3]: inactive | Potency [6]: inactive | Potency [4]: inactive | Potency [5]: inactive

Cc1ccc(CNc2ncnc3ccc(-c4ccc(CO)o4)cc23)o1
Potency [1]: inactive | Potency [3]: inactive | Potency [6]: inactive | Potency [4]: inactive | Potency [5]: inactive

Cn1ncnc1[C@@H]1c2n[nH]c(=O)c3cc(F)cc(c23)N[C@H]1c1ccc(F)cc1
Potency [1]: inactive | Potency [3]: inactive | Potency [6]: inactive | Potency [4]: inactive

C=C[C@](C)(O)CC[C@H]1C(C)=CC(=O)[C@H]2C(C)(C)CCC[C@]12C
Potency [1]: inactive | Potency [3]: inactive | Potency [6]: inactive | Potency [4]: inactive | Potency [5]: inactive

O=C([C@@H](Cc1cccc(C(F)(F)F)c1)NS(=O)(=O)c1cc(F)c2c(c1)CCNC2)N1CCCC1
Potency [1]: inactive | Potency [3]: inactive | Potency [6]: inactive | Potency [4]: inactive | Potency [5]: inactive

O=C(O)c1cc(N(Cc2ccc(C3CCCCC3)cc2)C(=O)c2ccc(Oc3ccccc3)cc2)ccc1O
Potency [1]: inactive | Potency [3]: inactive | Potency [6]: inactive | Potency [4]: inactive | Potency [5]: inactive

CCN(Cc1ccccc1)C(=O)Cn1c(=O)n(C)c2cnc(-c3ccccc3)nc21
Potency [1]: inactive | Potency [3]: inactive | Potency [6]: inactive | Potency [4]: inactive

O=C(NCC(=O)N1CCCC1)Nc1ccc2cnccc2c1
Potency [1]: inactive | Potency [3]: inactive | Potency [6]: inactive | Potency [4]: inactive | Potency [5]: inactive

N#Cc1ccc(N2N=C3c4ccc(C(=O)O)cc4CC[C@@H]3[C@@H]2C2CCCC2)cc1Cl
Potency [1]: inactive | Potency [3]: inactive | Potency [6]: inactive | Potency [4]: inactive | Potency [5]: inactive

COc1ccccc1S(=O)(=O)Nc1ccc2c(c1)CN(C)C(=O)N2
Potency [1]: inactive | Potency [3]: inactive | Potency [6]: inactive | Potency [4]: inactive | Potency [5]: inactive

C#CC(=O)N(c1ccc(OC)cc1OC)C(C(=O)NCC(=O)OCC)c1cccs1 (configuration not stated)
Potency [1]: inactive | Potency [3]: inactive | Potency [6]: inactive | Potency [4]: inactive | Potency [5]: inactive

CC1=CC2/C=C(\C)CCC(O)C/C=C/C(=O)OC23C(=O)NC(CC(C)C)C3C1C (configuration not stated)
Potency [1]: inactive | Potency [3]: inactive | Potency [6]: inactive | Potency [4]: inactive | Potency [5]: inactive

O=c1cc(N2CCN(c3cccc(C(F)(F)F)c3)CC2)[nH]c(=O)n1C1CCCCC1
Potency [1]: inactive | Potency [3]: inactive | Potency [6]: inactive | Potency [4]: inactive | Potency [5]: inactive
